# Where “and” joins values, the source holds several entries; their conditions need not be identical. Identical values can stand only once.
# Biological target: Mitogen-activated protein kinase 11 (Homo sapiens) (UniProt Q15759);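 further: values are mean percent inhibition of p38beta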
# Details: at 1 µM
# Sequence of Mitogen-activated protein kinase 11 (Homo sapiens) (Q15759 whole entry): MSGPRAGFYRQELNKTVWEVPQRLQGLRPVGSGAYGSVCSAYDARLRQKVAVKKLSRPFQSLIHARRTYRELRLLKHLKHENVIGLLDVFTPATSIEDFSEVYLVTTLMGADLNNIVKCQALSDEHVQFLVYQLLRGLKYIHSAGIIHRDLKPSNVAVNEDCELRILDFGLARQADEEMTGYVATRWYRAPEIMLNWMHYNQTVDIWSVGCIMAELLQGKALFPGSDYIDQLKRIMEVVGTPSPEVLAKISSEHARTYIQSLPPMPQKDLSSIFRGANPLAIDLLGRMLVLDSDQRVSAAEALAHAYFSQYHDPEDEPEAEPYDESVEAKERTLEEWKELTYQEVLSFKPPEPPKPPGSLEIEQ
row,Structure (SMILES),inhibition
1,COC(=O)Nc1nc2ccc(Oc3ccc(NC(=O)Nc4cc(C(F)(F)F)ccc4F)cc3)cc2s1,51.5%
2,COc1ccc(Nc2ncc(-c3ccccc3)o2)cc1OC,4.99%
3,NS(=O)(=O)c1cccc(N/C=C2\C(=O)Nc3ccccc32)c1,9.54%
4,COc1cc(N2CCN(C(C)C)CC2)ccc1Nc1nc(Nc2cccc3ncccc23)c2cc[nH]c2n1,0.54%
5,COc1cc(N2CCN(C(C)C)CC2)ccc1Nc1nc(Nc2cccc(F)c2C(=O)O)c2cc[nH]c2n1,5.38%
6,CN1CCC(C(=O)Nc2n[nH]c3nc(-c4ccc(O)cc4)c(Br)cc23)CC1,17.5% and 8.93%
7,O=C(O[C@H]1CN[C@H](C#Cc2cc3ncnc(Nc4ccc(OCc5cccc(F)c5)c(Cl)c4)c3s2)C1)N1CCOCC1,5.11%
8,CN(C)CCNC(=O)Nc1ccc(N(C)c2ccnc(Nc3ccc(CS(C)(=O)=O)cc3)n2)cc1,2.52%
9,NS(=O)(=O)c1ccc(N/N=C2\C(=O)Nc3ccc(C(=O)NCc4ccncc4)cc32)cc1,9.75%
10,Fc1ccc(Nc2nccc(-c3c(-c4ccc(C(F)(F)F)cc4)nn4ncccc34)n2)cc1F,3.29%
11,CC1(C)CC(n2cnc(-c3ccc(F)cc3)c2-c2ccnc(N)n2)CC(C)(C)N1,55.7%
12,Cc1c2ccc(N(C)c3ccnc(Nc4cccc(S(N)(=O)=O)c4)n3)cc2nn1C,16%
13,CN1CCC(n2cnc(-c3ccc(F)cc3)c2-c2ccnc(NCCO)n2)CC1,52.5%
14,CS(=O)(=O)CCNCc1ccc(-c2ccc3ncnc(Nc4ccc(OCc5ccccc5)cc4)c3c2)o1,4.87%

# Biological target: T1, Mitogen-activated protein kinase 13 (Homo sapiens) (UniProt O15264)
# T1 sequence (whole entry): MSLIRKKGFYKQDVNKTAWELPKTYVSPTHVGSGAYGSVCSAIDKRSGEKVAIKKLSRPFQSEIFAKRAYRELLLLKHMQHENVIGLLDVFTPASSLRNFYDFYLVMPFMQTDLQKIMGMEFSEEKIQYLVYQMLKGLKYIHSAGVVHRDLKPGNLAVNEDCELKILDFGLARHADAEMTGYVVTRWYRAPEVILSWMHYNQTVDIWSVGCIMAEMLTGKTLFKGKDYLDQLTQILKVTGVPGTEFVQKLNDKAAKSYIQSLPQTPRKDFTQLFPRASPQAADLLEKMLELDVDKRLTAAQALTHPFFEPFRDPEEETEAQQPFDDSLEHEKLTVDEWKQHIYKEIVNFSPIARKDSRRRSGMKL
# Details: at 0.1 µM
row,Structure (SMILES),inhibition
1,O=C(O[C@H]1CN[C@H](C#Cc2cc3ncnc(Nc4ccc5c(cnn5Cc5ccccc5)c4)c3s2)C1)N1CCOCC1,-1.3%
2,Cn1c(-c2nonc2N)nc2cnccc21,2.23%
3,Nc1ncnc2occ(-c3ccc(NC(=O)Nc4cc(C(F)(F)F)ccc4F)cc3)c12,5.66% and 0.72%
4,O=C(Nc1n[nH]c2nnc(-c3cccnc3)cc12)C1CC1,-0.07%
5,COc1ccc2ncn(-c3cc(O[C@H](C)c4ccccc4C(F)(F)F)c(C(N)=O)s3)c2c1,-0.27%
6,CCOc1ccc2c(-c3ccnc(Nc4cc(OC)cc(C(F)(F)F)c4)n3)cnn2n1,0.55%
7,c1ccc(-c2n[nH]cc2-c2ccnc(-c3ccc(OCCn4ccnc4)cc3)c2)nc1,0.51%
8,CCN1CCC(C(=O)Nc2n[nH]c3nnc(-c4cccc(F)c4F)cc23)CC1,-1.52%
9,Nc1nonc1-c1nc2cnccc2n1C1CC1,3.43% and 4.51%
10,O=C1Nc2ccccc2/C1=C1\CCc2cc(O)ccc21,3.43%
11,NC(=O)c1ccc2c(-c3ccnc(NCCCO)n3)c(-c3ccc(F)cc3)nn2c1,1.5%
12,NS(=O)(=O)c1ccc(N/N=C2\C(=O)Nc3cccc(CCc4ccncc4)c32)cc1,0.17%
13,FC(F)(F)CNc1nccc(-c2cnn3ncccc23)n1,2.13%
14,COc1ccc(-c2nn3ncccc3c2-c2ccnc(Nc3ccc(F)c(F)c3)n2)cc1,0.5%
15,c1cnn2ncc(-c3ccnc(NCCCN4CCOCC4)n3)c2c1,-1.15%
16,COc1cc(Nc2ncc(-c3ccccc3)o2)cc(OC)c1,5.24%

row,Structure (SMILES),inhibition
1,CCS(=O)(=O)c1ccc(OC)c(Nc2ncc(-c3cccc(C(C)=O)c3)o2)c1,-0.9%
2,COC(=O)Nc1nc2ccc(Oc3ccc(NC(=O)Nc4cc(C(F)(F)F)ccc4F)cc3)cc2s1,0.05%
3,COc1ccc(Nc2ncc(-c3ccccc3)o2)cc1OC,0.77%
4,NS(=O)(=O)c1cccc(N/C=C2\C(=O)Nc3ccccc32)c1,1.07%
5,COc1cc(N2CCN(C(C)C)CC2)ccc1Nc1nc(Nc2cccc3ncccc23)c2cc[nH]c2n1,-1.75%
6,COc1cc(N2CCN(C(C)C)CC2)ccc1Nc1nc(Nc2cccc(F)c2C(=O)O)c2cc[nH]c2n1,4.97%
7,CN1CCC(C(=O)Nc2n[nH]c3nc(-c4ccc(O)cc4)c(Br)cc23)CC1,2.74% and 2.79%
8,O=C(O[C@H]1CN[C@H](C#Cc2cc3ncnc(Nc4ccc(OCc5cccc(F)c5)c(Cl)c4)c3s2)C1)N1CCOCC1,1.84%
9,CN(C)CCNC(=O)Nc1ccc(N(C)c2ccnc(Nc3ccc(CS(C)(=O)=O)cc3)n2)cc1,1.99%
10,NS(=O)(=O)c1ccc(N/N=C2\C(=O)Nc3ccc(C(=O)NCc4ccncc4)cc32)cc1,1.65%
11,Fc1ccc(Nc2nccc(-c3c(-c4ccc(C(F)(F)F)cc4)nn4ncccc34)n2)cc1F,-4.93%
12,CC1(C)CC(n2cnc(-c3ccc(F)cc3)c2-c2ccnc(N)n2)CC(C)(C)N1,1.83%
13,Cc1c2ccc(N(C)c3ccnc(Nc4cccc(S(N)(=O)=O)c4)n3)cc2nn1C,5.49%
14,CN1CCC(n2cnc(-c3ccc(F)cc3)c2-c2ccnc(NCCO)n2)CC1,2.89%
15,CS(=O)(=O)CCNCc1ccc(-c2ccc3ncnc(Nc4ccc(OCc5ccccc5)cc4)c3c2)o1,2.17%

# Biological target: T1, Mitogen-activated protein kinase 13 (Homo sapiens)
# Details: at 1 µM
row,Structure (SMILES),inhibition
1,O=C(O[C@H]1CN[C@H](C#Cc2cc3ncnc(Nc4ccc5c(cnn5Cc5ccccc5)c4)c3s2)C1)N1CCOCC1,-2.91%
2,Cn1c(-c2nonc2N)nc2cnccc21,2.42%
3,Nc1ncnc2occ(-c3ccc(NC(=O)Nc4cc(C(F)(F)F)ccc4F)cc3)c12,29.3% and 17.7%
4,O=C(Nc1n[nH]c2nnc(-c3cccnc3)cc12)C1CC1,5.16%
5,COc1ccc2ncn(-c3cc(O[C@H](C)c4ccccc4C(F)(F)F)c(C(N)=O)s3)c2c1,-1.08%
6,CCOc1ccc2c(-c3ccnc(Nc4cc(OC)cc(C(F)(F)F)c4)n3)cnn2n1,2.07%
7,c1ccc(-c2n[nH]cc2-c2ccnc(-c3ccc(OCCn4ccnc4)cc3)c2)nc1,0.99%
8,CCN1CCC(C(=O)Nc2n[nH]c3nnc(-c4cccc(F)c4F)cc23)CC1,-2.25%
9,Nc1nonc1-c1nc2cnccc2n1C1CC1,6.86% and 5.08%
10,O=C1Nc2ccccc2/C1=C1\CCc2cc(O)ccc21,6.56%
11,NC(=O)c1ccc2c(-c3ccnc(NCCCO)n3)c(-c3ccc(F)cc3)nn2c1,6.27%
12,NS(=O)(=O)c1ccc(N/N=C2\C(=O)Nc3cccc(CCc4ccncc4)c32)cc1,-0.27%
13,FC(F)(F)CNc1nccc(-c2cnn3ncccc23)n1,2.49%
14,COc1ccc(-c2nn3ncccc3c2-c2ccnc(Nc3ccc(F)c(F)c3)n2)cc1,3.31%
15,c1cnn2ncc(-c3ccnc(NCCCN4CCOCC4)n3)c2c1,4.03%
16,COc1cc(Nc2ncc(-c3ccccc3)o2)cc(OC)c1,4.13%

row,Structure (SMILES),inhibition
1,CCS(=O)(=O)c1ccc(OC)c(Nc2ncc(-c3cccc(C(C)=O)c3)o2)c1,3.45%
2,COC(=O)Nc1nc2ccc(Oc3ccc(NC(=O)Nc4cc(C(F)(F)F)ccc4F)cc3)cc2s1,0.18%
3,COc1ccc(Nc2ncc(-c3ccccc3)o2)cc1OC,2.02%
4,NS(=O)(=O)c1cccc(N/C=C2\C(=O)Nc3ccccc32)c1,5.02%
5,COc1cc(N2CCN(C(C)C)CC2)ccc1Nc1nc(Nc2cccc3ncccc23)c2cc[nH]c2n1,-2.15%
6,COc1cc(N2CCN(C(C)C)CC2)ccc1Nc1nc(Nc2cccc(F)c2C(=O)O)c2cc[nH]c2n1,4.09%
7,CN1CCC(C(=O)Nc2n[nH]c3nc(-c4ccc(O)cc4)c(Br)cc23)CC1,13.7% and 11.6%
8,O=C(O[C@H]1CN[C@H](C#Cc2cc3ncnc(Nc4ccc(OCc5cccc(F)c5)c(Cl)c4)c3s2)C1)N1CCOCC1,6.02%
9,CN(C)CCNC(=O)Nc1ccc(N(C)c2ccnc(Nc3ccc(CS(C)(=O)=O)cc3)n2)cc1,3.74%
10,NS(=O)(=O)c1ccc(N/N=C2\C(=O)Nc3ccc(C(=O)NCc4ccncc4)cc32)cc1,4.79%
11,Fc1ccc(Nc2nccc(-c3c(-c4ccc(C(F)(F)F)cc4)nn4ncccc34)n2)cc1F,4.25%
12,CC1(C)CC(n2cnc(-c3ccc(F)cc3)c2-c2ccnc(N)n2)CC(C)(C)N1,1.42%
13,Cc1c2ccc(N(C)c3ccnc(Nc4cccc(S(N)(=O)=O)c4)n3)cc2nn1C,5.64%
14,CN1CCC(n2cnc(-c3ccc(F)cc3)c2-c2ccnc(NCCO)n2)CC1,4.31%
15,CS(=O)(=O)CCNCc1ccc(-c2ccc3ncnc(Nc4ccc(OCc5ccccc5)cc4)c3c2)o1,1.45%

# — ChEMBL document CHEMBL1961873, “Compounds: GSK PKIS; Assays: Nanosyn kinase panel” (2012)
